# Most compounds without a hit are left out; they make up all but 11% or so of the library.
# IL1B secr inh – inflammasome signaling inhibition, IL-1 beta readout; 360,000 tested, 4.7% active; AID 743279; THP-1 LPS/ATP IL-1B secretion, AlphaLISA, 16 h; stronger effect = lower value; activity change, % at 57.5 µM; in the data active = activity change below about -50%; inconclusive = mostly about -30% to -49%; note: % is set by controls: 0 for no effect and ±100 for the full control effect
#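 THP-1 cells pretreated 1 hr with compounds (up to 57.5 uM final), then stimulated with LPS (250 ng/mL final) plus ATP (1.25 mM final); secreted IL-1B measured by AlphaLISA after 16 hr, decreased signal indicating inhibition.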
# VP16 counter – inhibits Gal4-VP16 luciferase reporter, ROR gamma counter-screen | Drosophila S2 Gal4-VP16 UAS-luciferase, luminescence, 20 h | Potency, µM (doses to about 53.6 µM), inactives show top-dose activity, negative = inhibition, most hits filed as inhibitors | 310,000 tested, 3.5% active | AID 2546;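 note: Gal4-VP16 expression switched on by copper sulfate through the metallothionein promoter; potency is the fitted concentration of half-maximal effect; % is set by controls: 0 for no effect and ±100 for the full control effect; nearly all actives have a fitted effect of over 50% in size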
# MCF10A rereplic – inducers of DNA re-replication in MCF 10A breast cells | AID 624296 | Potency, µM (series often up to 46.1 µM), for the others: at the top dose activity, positive = re-replication, most hits filed as activators | MCF 10A DNA re-replication, Hoechst nuclear intensity, 48 h | 350,000 tested, 2.9% active; note: potency is the fitted concentration of half-maximal effect; % of control where 0% means no effect; nearly all actives have a fitted effect of over 50% in size
# RORgamma inh – blocks mouse ROR gamma transcriptional activity. P51450. Drosophila S2 Gal4-RORgamma UAS-luciferase reporter, 20 h. Potency, µM (top dose mostly 53.6 µM), inactives show top-dose activity change, negative = inhibition, hits mostly inhibitors. 310,000 tested, 5.4% active. AID 2551; note: potency is the fitted concentration of half-maximal effect; % is set by controls: 0 for no effect and ±100 for the full control effect; nearly all actives have a fitted effect of over 60% in size
# Target sequence (P51450 whole entry, looked up, the tested form may be a part): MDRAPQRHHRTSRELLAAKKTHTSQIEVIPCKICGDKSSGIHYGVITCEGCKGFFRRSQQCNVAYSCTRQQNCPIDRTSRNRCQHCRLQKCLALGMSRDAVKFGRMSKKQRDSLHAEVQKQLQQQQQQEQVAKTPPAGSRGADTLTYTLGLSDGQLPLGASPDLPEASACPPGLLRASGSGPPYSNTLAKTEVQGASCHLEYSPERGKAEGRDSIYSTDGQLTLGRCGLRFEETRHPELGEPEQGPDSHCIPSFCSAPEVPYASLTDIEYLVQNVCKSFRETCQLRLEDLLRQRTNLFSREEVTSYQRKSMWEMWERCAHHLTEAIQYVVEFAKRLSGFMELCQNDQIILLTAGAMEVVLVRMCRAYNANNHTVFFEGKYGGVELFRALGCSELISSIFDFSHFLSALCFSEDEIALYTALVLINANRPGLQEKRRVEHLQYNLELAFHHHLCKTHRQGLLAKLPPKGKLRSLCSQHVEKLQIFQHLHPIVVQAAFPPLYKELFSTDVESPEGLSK
#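 Luminescence from a UAS-regulated Photinus luciferase reporter in stably transfected Drosophila Schneider cells is measured; decreased signal marks ROR gamma inhibition. Fusion expression is induced by 700 uM copper sulfate for 20 hr.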
# SW480 rereplic – DNA re-replication induction in SW480 cells | 340,000 tested, 1.8% active | AID 624297 | SW480 DNA re-replication, Hoechst DNA content imaging, 48 h | Potency, µM (titrated, usually from 46.1 µM), without a hit: at the highest dose re-replication activation, usual class: activators; note: potency is the fitted concentration of half-maximal effect; % of control where 0% means no effect; nearly all actives have a fitted effect of over 55% in size
#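 First, 250 cells per well were seeded. Next, compound or vehicle (23 nL) was pinned in, plates sat 48 hr at 37 C. Finally Hoechst was added for 40 min before fluorescence scanning.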
# * = called active by the depositor; ? = inconclusive; / = no result shown; ! = a repeat was not active; [ ] = another dose, or the depositor's remark. Unless noted, calls come from the whole dose curve; as a rule, active = well fitted curve in the direction sought with a large enough effect; inconclusive = small, poorly fitted or top-dose-only effect, or another doubt; inactive = no such curve, though single readings can be large; an effect the other way counts as inactive or inconclusive.
SMILES,IL1B secr inh,VP16 counter,MCF10A rereplic,RORgamma inh,SW480 rereplic
O=C(NCc1ccc(Cl)cc1)c1ccc(CSc2nc3ccncc3[nH]2)cc1,-74*,-16%,0%,15%,-6%
O=Cc1ccccc1-n1cccn1,0,-9%,1%,1%,-3%
COC(=O)c1ccc(C(NC(=O)OCc2ccccc2)/C(=C/[C@@H](C)C(=O)N(C)Cc2cccnc2)c2cccnc2)cc1 (some centres not stated),/,-6%,/,24%,/
NC(CSCSCC(N)C(=O)O)C(=O)O (configuration not stated),/,-2%,/,-4%,/
NC(=O)CSc1nnc(-c2ccc(S(=O)(=O)N3CCCC3)cc2)o1,23,5%,2%,-26%,2%
C=C(C)Cn1c(=O)c2c(nc3n2CC(C)CN3Cc2ccccc2)n(C)c1=O (configuration not stated),2,-5%,2%,0%,-30%
COc1ccc(OC)c(C2=NOC(C(=O)NCc3ccco3)C2)c1 (configuration not stated),2,-1%,13µM*,-19%,?
O=C(O)[C@@H](O)[C@@H](O)[C@@H](O[C@H]1O[C@@H](CO)[C@@H](O)[C@@H](O)[C@@H]1O)[C@@H](O)CO,/,-3%[17 µM],/,-2%[16.9 µM],/
Cc1ccc(S(=O)(=O)c2nc(S(C)(=O)=O)sc2N2CCOCC2)cc1,-59*,12%,9%,-19%,?
CC12CCC(=O)C=C1C(F)CC1C2C(O)CC2(C)C1CCC2(O)C(=O)CO (configuration not stated),/,/,-59%,/,-5%
CCC(=O)N(Cc1cc2ccccc2[nH]c1=O)c1ccccc1OC,21,7%,?,-1%,0%
O=C1NC[C@H](CCCCN2CCN(CC3CCCCC3)C(=O)C2=O)N(Cc2ccccc2)C1=O,0,/,/,/,/
Oc1cccc(C(O)CNCc2ccc(-c3ccccc3)cc2)c1 (configuration not stated),-51*,-6%,16µM*,-17%,?
CN(C)C1CCN(CCCOc2ccc(-c3ccc(C#N)cc3)cc2)C1 (configuration not stated),/,-3%,/,2%,/
O=C(NCCCN1CCOCC1)/C(=C/c1ccco1)NC(=O)c1ccccc1,0,3%,-11%,-9%,-37%
CC(C)c1ccc(OCc2nc(-c3ccccn3)no2)c(Br)c1,-54*,-27%,15µM*,-42%,-1%
O=C1CSC(c2cccnc2)N1CCc1ccccn1 (configuration not stated),14,11µM*,-1%,?,-12%
O=C(NNC(=S)NC1CCCCC1)c1ccc2c(c1)OCO2,21,?,-1%,-33%,4%
O=C1C2C3CC4C5C3C1C5C1(SCCS1)C42 (configuration not stated),15,/,/,/,/
CCOc1cc2nc(-c3ccc(OC)c(OC)c3)nc(N3CCOCC3)c2cc1OC,-30,-10%,?,16%,23µM*
COCn1c(-c2ccc(OC)cc2)nc2ccccc21,-20,0%,18%,?,-4%
COc1ccccc1N(C(=O)CCl)c1cn(C(C)=O)c2ccccc12,-60*,-8%,?,?,?
Cc1ncc(CN2CCCC(C(=O)Nc3ccc(-c4cccc(F)c4)cc3)C2)cn1 (configuration not stated),-87*,-18%,10%,27%,?
CNC(=S)N1N=C(c2ccccc2)CC1c1ccc(OC)c(OC)c1 (configuration not stated),43,2%,-3%,-26%,-3%
CCc1nc2ccc(C(=O)N3CCN(S(=O)(=O)CC)CC3)cn2c1N(C)Cc1cccs1,5,/,/,/,/
SMILES,IL1B secr inh,VP16 counter,MCF10A rereplic,RORgamma inh,SW480 rereplic
Cc1cc(C)c(OCC(=O)OCC(=O)NNC(=O)c2ccccc2F)c(C)c1,-16,/,14%,/,0%
NC(=O)c1ccc(NS(=O)(=O)c2ccc(S(=O)(=O)N3CCCC3)cc2)cc1,13,/,/,/,/
N#CC(c1ccccn1)(c1ncc(C(F)(F)F)cc1Cl)N1CCOCC1 (configuration not stated),-4,0%,0%,-7%,4%
CC(C)(C)NC(=O)CN(Cc1ccccc1)S(=O)(=O)c1ccccc1,-74*,1%,?,0%,14%
CCOC(=O)c1[nH]c(C)c(C(=O)Nc2cc(OC)ccc2OC)c1C,76,-25%,0.63µM*,-5%,1.3µM*
Cc1[nH]oc(=O)c1N=Nc1ccc2[nH]c(=O)[nH]c2c1,-1,/,17%,/,4%
CC(N)c1csc(Nc2cc(Oc3ccccc3)ncn2)n1 (configuration not stated),-65*,/,/,/,/
Cc1nc(C(=O)NNC(=O)c2ccccc2)c(C(F)(F)F)o1,34,-4%,2%,11µM*,-137%
COc1cc2c(cc1Cl)/C(=C\CCN(C)C)c1ccccc1S2,-103*,-5%,?,7%,?
O=C1NC[C@@H](CCCCN2CCN(CCc3ccccc3)C(=O)C2=O)N(Cc2ccccc2)C1=O,20,/,/,/,/
CCOCc1c(C(=O)Nc2ccccc2N2CCN(C)CC2)oc2ccccc12,-57*,/,28%,/,22%
O=C1CSC2(CCN(CCCN3c4ccccc4Sc4ccc(Cl)cc43)CC2)N1,/,-15%,19µM*,3%[10 µM],7%
O=C(Nc1ccc(N2CCOCC2)cc1)Nc1ccc2nc(-c3ccco3)c(-c3ccco3)nc2c1,23,?,9.2µM*,?,18%
COc1ccc(-c2csc3nc(-c4cccnc4)nc(Cl)c23)cc1OC,-87*,-8%,18µM*,-21%,?
Cc1ccc(S(=O)(=O)N2[C@@H](c3ccccc3F)C(C(=O)O)=CC[C@H]2c2ccc(Cl)c(Cl)c2)cc1,32,/,?,/,0%
Cc1ccc(C(C)C)c(OCCNC(=O)c2ccccc2O)c1,-81*,?,?,2%,0%
CC1(C(=O)NS(=O)(=O)c2ccc(Cl)cc2)CCN1C(=O)c1cccc(F)c1 (configuration not stated),54,/,/,/,/
Cc1nc(N2CCN(S(=O)(=O)c3cccc4nonc34)CC2)c2c3c(sc2n1)CCCC3,-3,4%,18µM*,-34%,1%
CC(=C/c1ccccc1)/C=N/NC(=O)c1ccccn1,-6,10µM*,0%,8.9µM*,-6%
CCn1c2ccccc2c2cc(/C=N/NC(=O)c3ccccc3C)ccc21,51,?,4.6µM*,?,13µM*
O=C(OCC(=O)N1CCN(c2ccc(F)cc2)CC1)c1cnc2ccccc2n1,31,/,-3%,/,-15%
O=C(Nc1nc2ccc(Cl)cc2s1)c1ccco1,9,?,13%,?,4%
CCN(Cc1ccccc1)c1ccc(/C=C(\C#N)c2ccccn2)cc1,-14,?,21µM*,?,18%
COc1ccc(C(=O)/C=C2\C(=O)Nc3ccc(Br)cc32)cc1,-99*,/,7.3µM*,/,?
